# Bioassay records: PubChem BioAssay, National Center for Advancing Translational Sciences (NCATS)
# ELG1 repair inh = inhibitors of ELG1-dependent DNA repair in HEK293T cells; HEK293T ELG1-luciferase reporter, luminescence, 16 h; DNA damage induced by 5-fluorouridine; Potency, µM (top dose mostly 46.1 µM), for inactives: at the highest dose activity change, negative = inhibition, usual class: inhibitors; hit rate 2.3% among 330,000; AID 504467; also: potency is read from the fitted curve at half-maximal effect; nearly all actives have a fitted effect of over 55% in size
#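 Luminescence from the luciferase reporter, measured 30 min after ONE-Glo reagent at room temperature, was the read-out. Beforehand, 2,000 cells per well were exposed for 16 hr at 37 °C to 5-fluorouridine together with compound or vehicle.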
# IL-1B inflam inh = blocks inflammasome-driven IL-1 beta release | THP-1 LPS/ATP IL-1B secretion, AlphaLISA, 16 h; hits give low values | activity change, % at 57.5 µM | hit rate 4.7% among 360,000 | AID 743279; in the data active = activity change below about -50%; inconclusive = mostly about -30% to -49%
#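 THP-1 cells pretreated 1 hr with compounds (up to 57.5 uM final), then stimulated with LPS (250 ng/mL final) plus ATP (1.25 mM final); secreted IL-1B measured by AlphaLISA after 16 hr, decreased signal indicating inhibition.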
# DT40 TDP1 no CPT = qHTS for Inhibitors of human tyrosyl-DNA phosphodiesterase 1 (TDP1): qHTS in cells in absence of CPT | AID 686978, 2013 | hit rate 15% among 420,000 | Potency, µM (titrated, usually from 46.2 µM), for the others: top-dose activity change, negative = growth inhibition, hits mostly inhibitors | DT40 Tdp1-/- hTDP1 cells, no CPT, ATP luminescence, 48 h; also: potency is read from the fitted curve at half-maximal effect; nearly all actives have a fitted effect of over 55% in size
#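 Growth kinetics read by CellTiter-Glo luminescence after ≥48 hr at 37 °C. Cells: DT40 Tdp1-/- stably carrying human TDP1, 400 per well, compound exposure in the absence of CPT (DMSO vehicle).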
# HT1080 IDH1KD tx = kills HT-1080 cells with IDH1 knockdown; Potency, µM (series often up to 46.1 µM), for the others: top-dose activity, negative = toxicity, most hits filed as cytotoxic; HT-1080 IDH1 knockdown viability, ATP luminescence, 48 h; hit rate 2% among 360,000;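 also: potency is read from the fitted curve at half-maximal effect; 0% = DMSO wells and -100% = cell-free medium wells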
#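 HT-1080-IDH1KD cells (IDH1 knocked down), 750/well in RPMI with 5% FBS, treated with compound 48 h at 37 degrees C. Viability by CellTiter-Glo luminescence, normalised to DMSO and no-cell wells; concentration-response curves classed.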
# HT1080-NT tox = kills 2HG-producing HT-1080-NT fibrosarcoma cells | HT-1080-NT fibrosarcoma viability, CellTiter-Glo ATP luminescence, 48 h | Potency, µM (series often up to 46.1 µM), for the others: at the top dose activity, negative = less viability, usual class: cytotoxic | hit rate 1.6% among 360,000;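 also: NT is the 2HG producing partner of a matched IDH1 knockdown line; potency is read from the fitted curve at half-maximal effect; 0% = DMSO-treated cells and -100% = media-only wells without cells; nearly all actives have a fitted effect of over 55% in size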
#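 Toxicity toward the 2HG-producing NT line was scored as %Activity, normalised to DMSO and no-cell wells, from CellTiter-Glo luminescence after 48 hours' treatment.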
# DT40 TDP1 CPT = growth inhibition of DT40 Tdp1-/-;hTDP1 cells with camptothecin (screen for TDP1 inhibitors). chicken DT40 Tdp1-/-;hTDP1 cells + 20 nM CPT, ATP luminescence, 48 h. Potency, µM (doses to about 46.2 µM), inactives show at the highest dose activity change, negative = growth inhibition, usual class: inhibitors. hit rate 12% among 420,000; also: potency is read from the fitted curve at half-maximal effect; nearly all actives have a fitted effect of over 55% in size
#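 Cell growth measured by CellTiter-Glo luminescence after a minimum 48 h, 37 C compound exposure with 20 nM CPT in Tdp1-knockout DT40 cells stably expressing hTDP1, seeded 400/well; qHTS titration format.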
# * hit, by the source's call; ? = inconclusive; · = no result shown; [ ] = dose if it differs, or a comment. Compounds with a hit are over-represented: about 19% of the library has one in this group of screens. Unless noted, calls follow the shape of the dose curve; as a rule, active = well fitted curve in the direction sought with a large enough effect; inconclusive = small, poorly fitted or top-dose-only effect, or another doubt; inactive = no such curve, though single readings can be large; an effect the other way counts as inactive or inconclusive. Unless noted, % is scaled to controls: 0 for no effect and ±100 for the full control effect.
SMILES,ELG1 repair inh,IL-1B inflam inh,DT40 TDP1 no CPT,HT1080 IDH1KD tx,HT1080-NT tox,DT40 TDP1 CPT
CCOc1cccc2cc(C(=O)NCc3ccc(C)cc3)c(=N)oc12,5%,?,4.1µM*,-1%,1%,?
O=C(NCCNc1ccc([N+](=O)[O-])cc1)c1ccc(Cl)cc1,7%,-9,-23%,-19%,-6%,-1%
C[C@H](CO)N1C[C@H](C)[C@H](CN(C)S(=O)(=O)c2cn(C)cn2)Oc2ccc(NC(=O)Nc3ccc(C(F)(F)F)cc3)cc2CC1=O,?,33,13µM*,23µM*,5.2µM*,?
CC(C)(C)C(=O)Nc1c(C(=O)N2CCN(c3ccc(F)cc3)CC2)oc2ccccc12,·,·,15µM*,·,·,18µM*
Cc1nn(C)c2c1c(C(F)(F)F)cc(=O)n2Cc1ccc(Br)cc1F,·,·,0%,·,·,-3%
Cc1cc2c(cc(C(=O)OCC(=O)NCc3cccs3)n2C(C)C)o1,-27%,14,0.73µM*,?,1µM*,0.82µM*
CCN(C(=O)CSc1nc(-c2cccs2)nc2ccccc12)C1CCS(=O)(=O)C1 (centres undefined),-24%,-93*,?,-7%,-9%,?
CC(=O)Nc1ccc(S(=O)(=O)NCc2ccccn2)cc1,-4%,13,-8%,2%,-6%,0%
Cc1ccc(NC(=O)/C=C/c2ccco2)cc1S(=O)(=O)N1CCCCCC1,·,-19,9.2µM*,-29%,-19%,21µM*
CC(C)C(C(=O)NC1CCCC1)N(CC1CCCO1)C(=O)CNS(=O)(=O)c1ccccc1 (centres undefined),1%,3,-1%,13%,1%,-5%
Oc1ccc(/C=N/Nc2cccc3cccnc23)c(O)c1,?,-77*,?,-14%[9.24 µM],?,?
CC[C@@]1(C(=O)OC)N[C@H](CN(C)S(=O)(=O)c2ccc(C(F)(F)F)cc2)[C@@H]2C(=O)N(C)C(=O)[C@@H]21,4%,17,-13%,7%,8%,-2%
CCOC(=O)c1cccc(NC(=O)CCC(=O)N2CC(C)Oc3ccc(C)cc32)c1 (centres undefined),·,·,?,·,·,23µM*
CC(C)(C)C(=O)Nc1ccc(C(=O)COC(=O)c2ccccn2)cc1,9%,0,0%,6%,5%,-9%
C=CCNc1nc(NCCNC(C)=O)c2sc(-c3ccccc3)cc2n1,·,-3,?,-26%,?,?
Cc1ccc(C=Nc2ccccc2C#N)s1,?,-21,-3%,7%,8%,4%
COCCNC(=O)C1(C)CCCN(C(=O)c2ccc3c(c2)CCO3)C1 (centres undefined),·,-12,-14%,24%,14%,-3%
COc1ccc(CN2CCN(Cc3ccc(Br)cc3)CC2)c(OC)c1OC,-12%,-5,16µM*,-14%,-15%,?
CCC(=O)NC(c1ccc(C)cc1)c1cc(Cl)c2cccnc2c1O (centres undefined),3.7µM*,·,·,·,·,·
CCN(C(=O)c1cc2c(=O)[nH]c3ccc(C)cc3c2s1)c1ccc(F)cc1,-8%,22,?,0%,-22%,?
Cc1cccc(CN2CCN(CC(=O)NCc3ccc(Cl)cc3)C2=O)c1,·,·,?,·,·,1%
Cc1oc(-c2ccccc2NC(=O)C2CCCO2)nc1CNC(=O)c1cc(Cl)ccc1F (centres undefined),·,·,-11%,·,·,10%[9.04 µM]
COc1ccc(C(=O)NC(c2ccc(Cl)cc2)c2cc(Cl)c3cccnc3c2O)cc1 (centres undefined),·,·,4.1µM*,·,·,3.7µM*
COC(=O)[C@H](CC(C)C)NC(=O)Cn1cnc2c(NCc3ccccc3)ncnc21,7%,0,-5%,10%,-1%,-16%
CN(Cc1ccccc1)C(=O)[C@@H]1CCCN1C(=O)[C@@H]1CCCN1C(=O)OC(C)(C)C,·,0,-28%,7%,14%,-22%
SMILES,ELG1 repair inh,IL-1B inflam inh,DT40 TDP1 no CPT,HT1080 IDH1KD tx,HT1080-NT tox,DT40 TDP1 CPT
CCOC(=O)C1=C(COc2ccc(F)cc2Cl)NC(=O)NC1c1cc(C)ccc1C (centres undefined),23%,7,21µM*,14%,8%,?
CCNC(=S)N1N=C2c3ccccc3CCC2C1c1ccc(F)cc1 (centres undefined),?,14,23µM*,?,?,?
CC(C)OCCCNC(=O)c1ccc2c(=O)n(CCc3ccccc3)c(=O)[nH]c2c1,·,·,-18%,·,·,-2%
Cn1cnc(C(=O)N2CCc3ccccc3C2)c1C(=O)N1CCc2ccccc2C1,?,27,?,5%,?,?
O=C(O)c1cccc(N/N=C/c2sc(N3CCOCC3)nc2-c2ccccc2)c1,?,-1,9%,-11%,-8%,0%
CN(C)CCOCCOc1ccccc1-c1ccccc1,1%,-14,?,-3%,1%,?
CCCNC(=O)N1CCN(c2nc(C(C)C)c3c(c2C#N)CC(C)(C)OC3)CC1,13%,-10,-63%,-13%,-6%,29µM*
C[C@H](NC(=O)c1ccccc1)C(=O)OCC(=O)Nc1sccc1C(N)=O,-5%,20,-11%,-3%,0%,-4%
Nc1nc(N)nc(-c2ccc(Cl)c(Cl)c2)n1,-27%,-30,12µM*,-1%,-5%,21µM*
O=C1/C(=C\c2cc([N+](=O)[O-])ccc2O)SC(=S)N1Cc1ccc(Cl)cc1,18µM*,-10,3.7µM*,23µM*,23µM*,16µM*
